The values below come from PubChem BioAssay.

The nature of assay [1]: compound effects on lung adenocarcinoma cell viability – A549, calcein-AM fluorescence, 48 h, basal, profiling panel (AID 1162). To be noted: higher = more signal.
A short description of assay [2]: compound effects on differentiated 3T3-L1 adipocyte viability – cell-based, 3T3-L1 adipocytes, calcein-AM fluorescence, 48 h, basal, profiling panel (AID 1163). To be noted: 3T3-L1 adipocytes viability, higher = more signal.
The nature of assay [3]: compound effects on hepatocellular carcinoma cell viability – HepG2, calcein-AM fluorescence, 48 h, basal, profiling panel (AID 1164). To be noted: higher = more signal.
The nature of assay [4]: compound effects on multiple myeloma cell viability – MM1S, calcein-AM fluorescence, 48 h, basal, profiling panel (AID 1165).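 Note: viability of MM1S multiple myeloma cells under basal unstimulated conditions.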 To be noted: higher = more signal.
Assay [5] can be described thus: calcein-AM signal in unstimulated myeloma cells – cell-based, calcein-AM fluorescence, 48 h, PK04 Diversity Set, profiling panel (AID 1166).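 Note: cells grown under basal conditions without added stimulus.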 To be noted: RPMI8226 myeloma viability, higher = more signal.
Assay [6] can be described thus: JC-1 mitochondrial signal, unstimulated HepG2 cells – cell-based, JC-1 fluorescence, 24 h, 100 nL compound, profiling panel (AID 1167). To be noted: HepG2 mitochondrial potential, higher = more signal.
Assay [7] can be described thus: JC-1 mitochondrial signal, unstimulated adipocytes – cell-based, JC-1 fluorescence, 3T3-L1 adipocytes, 24 h, 100 nL compound, profiling panel (AID 1168). To be noted: JC-1 mitochondrial fluorescence, higher = more signal, called active from +8 up or from −8 down.
The nature of assay [8]: JC-1 mitochondrial signal, unstimulated myeloma cells – cell-based, JC-1 fluorescence, RPMI8226, 24 h, 100 nL compound, profiling panel (AID 1169). To be noted: JC-1 mitochondrial potential fluorescence, higher = more signal.
Assay [9] can be described thus: JC-1 mitochondrial signal, unstimulated MM1S myeloma – cell-based, JC-1 fluorescence, 24 h, 100 nL compound, profiling panel (AID 1170). To be noted: MM1S mitochondrial potential, higher = more signal.
Assay [10] in a line: resazurin metabolic signal in A549 cells – cell-based, resazurin fluorescence, 24 h, PK04 Diversity Set, profiling panel (AID 1171). To be noted: A549 viability, higher = more signal, called active from +8 up or from −8 down.

Calls of active or inactive are those of the source.
Note: test concentration not given here.

Consider `COCCOC(=O)N1C(=O)[C@@]2(c3cc(C#CCC(C(=O)OC)C(=O)OC)ccc31)[C@H](C(=O)N1CCCCCCC1)[C@H]1C(=O)O[C@H](c3ccccc3)[C@H](c3ccccc3)N1[C@@H]2c1ccc(O)cc1`, for which the z-score was -0.0336 in assay [1]; 1.25 in [2]; -0.125 in assay [3]; -0.575 in assay [4]; -1.39 in assay [5]; 0.503 in assay [6]. Besides, the z-score in assay [7] is 1.1 (inactive); in assay [8] it was 0.439; in assay [9] it was 0.579; in [10] it was 0.616 (inactive).
Take `COc1cc(C(O)C2C=CC3C(=O)NC(=O)C3N2Nc2ccc(Cl)cc2Cl)cc(OC)c1OC` (stereo not given): the z-score in [1] was -0.797; in assay [2], 0.349; in assay [3], -0.751; in [4] it was 0.192; in assay [5] it was -1.44; in assay [6] it was -0.359. Also, the z-score in assay [7] was -1.63 (inactive); in assay [8] it was -0.82; in assay [9], 0.483; in assay [10] it was -0.315 (inactive).
For `COCCOC(=O)N1C(=O)[C@@]2(c3cc(C#CCCO)ccc31)[C@H](C(=O)NC[C@H](O)c1ccccc1)[C@H]1C(=O)O[C@H](c3ccccc3)[C@H](c3ccccc3)N1[C@@H]2c1ccccc1OCCO`, the z-score in [1] was 1.27; in assay [2] it was 0.904; in assay [3] it was 1.21; in assay [4], -1.96; in assay [5], -3.05; in assay [6], -1.36. Besides, the z-score in [7] was 0.833 (inactive); in assay [8], -0.844; in assay [9] it was -0.424; in [10] it was 0.715 (inactive).
With `N#Cc1ccc(NN2C(C(O)c3ccccc3)C=CC3C(=O)N(c4ccccc4)C(=O)C32)cc1` (stereo not given), the z-score was -1.14 in assay [1]; -0.173 in [2]; 0.216 in [3]; -0.861 in [4]; -0.32 in assay [5]; -0.782 in assay [6]. In addition, the z-score in [7] is -0.182 (inactive); in [8], 0.0989; in assay [9], 0.976; in assay [10], -0.331 (inactive).
For `C[N+](C)(C)CCCCCCNC(=O)[C@@H]1C[C@@H]2C(=O)NCC(=O)N2[C@@H]1c1cccc(OCCO)c1`, the z-score in [1] is -0.308; in assay [2] it was 0.867; in assay [3], -1.2; in assay [4], -2.7; in [5], 0.422; in assay [6], -0.844. Further, the z-score is -0.0181 (inactive) in [7], -0.0934 in assay [8], -1.39 in assay [9] and 1.46 (inactive) in assay [10].
Consider `N#Cc1ccc(NN2C(C(O)c3ccco3)C=CC3C(=O)N(c4ccccc4)C(=O)C32)cc1` (stereo not given), for which the z-score in assay [1] was -0.121; in assay [2], -0.908; in [3] it was 1.26; in assay [4], -0.372; in assay [5], -0.197; in assay [6], -0.764. Moreover, the z-score was -0.829 (inactive) in assay [7], 0.45 in assay [8], 0.121 in assay [9] and -0.2 (inactive) in [10].
On to `C=CCC(OC(C)=O)[C@@H]1[C@@H](N(Cc2cc3ccccc3o2)C(=O)Cc2ccc(OC)cc2)c2cc(OCCCO)ccc2N1C(=O)c1ccc(-c2ccccc2)cc1` (stereo not given in full), for which the z-score is 0.328 in [1]; 1.05 in assay [2]; 0.228 in assay [3]; -0.841 in assay [4]; -1.82 in assay [5]; 3.42 in assay [6]. In addition, the z-score in assay [7] is 0.182 (inactive); in assay [8], -0.392; in assay [9], 0.415; in assay [10], -0.451 (inactive).
On to `COCC(=C=CC[C@@H](O)c1ccccc1OCCO)C[C@@H](O)COCc1ccccc1`, for which the z-score in assay [1] is 1.94; in assay [2] it was 1.04; in [3] it was 1.13; in [4], 0.338; in assay [5] it was 0.801; in assay [6], 1.32. Further, the z-score in [7] is 0.54 (inactive); in assay [8] it was -0.719; in [9], 1.59; in assay [10] it was 1.84 (inactive).
Take `CC(C)=CCCC(C)=CC(O)C1C=CC2C(=O)N(c3ccccc3)C(=O)C2N1Nc1ccc([N+](=O)[O-])cc1` (stereo not given): the z-score in [1] is -0.498; in [2] it was 0.701; in assay [3], -0.0971; in assay [4], -1.2; in [5], -0.186; in [6], -1.07. Further, the z-score in assay [7] was -1.44 (inactive); in assay [8], 0.417; in [9], 1.41; in [10] it was -0.214 (inactive).
For `CN1C(=O)C2C=CC(C(O)COCc3ccccc3)N(Nc3ccccc3)C2C1=O` (stereo not given), the z-score in assay [1] was -0.115; in assay [2], -1.24; in [3] it was -0.465; in assay [4], 0.225; in [5], 0.192; in assay [6], -1.05. For the same molecule, the z-score is 0.0756 (inactive) in assay [7], -0.0145 in assay [8], -0.178 in [9] and 0.105 (inactive) in [10].
For the molecule `CC(C)CNC(=O)[C@@]1(c2ccc([N+](=O)[O-])cc2)CC(=O)N(C(C)C)[C@@H]1c1ccc(CO)cc1`, the z-score in [1] was 0.264; in assay [2], -0.0455; in assay [3], 0.0153; in assay [4], -1.07; in assay [5] it was 0.399; in assay [6], 0.621. In addition, the z-score in assay [7] is -0.167 (inactive); in [8], 0.604; in assay [9], -0.131; in assay [10] it was 0.591 (inactive).
As to `CCOC(=O)C1=CCC(c2cccc(Cl)c2)O1` (stereo not given), the z-score in assay [1] is -1; in [2], 0.464; in assay [3], -0.531; in [4] it was -0.488; in assay [5], -1.15; in [6] it was -0.454. The z-score is -0.627 (inactive) in assay [7], 0.96 in assay [8], -0.472 in assay [9] and 1.16 (inactive) in assay [10].
As for `COCCOC(=O)N1C(=O)[C@@]2(c3cc(C#CC4(O)CCCCCC4)ccc31)[C@H](C(=O)NC[C@H](O)c1ccccc1)[C@H]1C(=O)O[C@H](c3ccccc3)[C@H](c3ccccc3)N1[C@@H]2c1ccc(OCCO)cc1`, the z-score in assay [1] is -0.248; in [2] it was 0.504; in [3], -0.466; in assay [4], -1.16; in [5], -1.91; in assay [6], -1.64. Moreover, the z-score in [7] was 1 (inactive); in assay [8], -1.01; in assay [9], -1.19; in assay [10], 0.365 (inactive).
In the case of `COC(=O)[C@@]1(Cc2ccccc2)[C@H]2c3cc(C(=O)N(C)C)n(Cc4ccc(O)c(OC)c4)c3C[C@H]2CN1C(=O)c1ccccc1`, the z-score in [1] is -0.927; in assay [2], 1.68; in assay [3] it was 0.0419; in [4], -0.494; in [5], -1.26; in assay [6], 2.19. For the same molecule, the z-score in assay [7] is -0.485 (inactive); in assay [8] it was -0.671; in assay [9], -1.47; in [10], 0.349 (inactive).
